In PubChem BioAssay AID1159580 (chemical genetic matrix, 2015):
Values joined by “and” are separate entries in the source; they are usually repeats but may differ in a detail not shown here. Equal values may be shown once. Among all 5,500 compounds or so, about 2,000 (36%) were called active. Not shown: some 18% with an inconclusive outcome. No stated cut-off is given here; in the data, active means normalized growth mostly below about 0.91 (no sharp cut-off); inconclusive means no clear call, values can overlap the other calls; inactive means mostly above about 0.92. This is one part of the list.

Test: chemical genetic growth profiling, strain panel (AID 1159580);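 further: tested at 20 µM; growth read once vehicle control cultures reached saturation at 30 °C; 1 = growth at the plate median or of vehicle wells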
Conditions: S. cerevisiae deletion strains, growth OD
[1] = locus YAL040C, strain CLN3, stronger effect = lower value
[2] = locus YCL061C, strain MRC1 (second series), stronger effect = lower value
[3] = locus YDR150W, strain NUM1, stronger effect = lower value
[4] = locus YDR363W, strain ESC2, stronger effect = lower value
[5] = locus YER002W, strain NOP16, stronger effect = lower value
[6] = locus YGR078C, strain PAC10, stronger effect = lower value
[7] = locus YGR229C, strain SMI1, stronger effect = lower value
[8] = locus YNL128W, strain TEP1, stronger effect = lower value
[9] = locus YNL175C, strain NOP13, stronger effect = lower value
[10] = locus YNL197C, strain WHI3, stronger effect = lower value
[11] = locus YNL224C, strain SQS1, stronger effect = lower value
[12] = locus YOR083W, strain WHI5 (second series), stronger effect = lower value
[13] = locus YPL241C, strain CIN2, stronger effect = lower value
[14] = locus YHR030C, strain SLT2, stronger effect = lower value
[15] = locus YHR079C, strain IRE1, stronger effect = lower value
[16] = locus YJL095W, strain BCK1, stronger effect = lower value
[17] = locus YJR066W, strain TOR1, stronger effect = lower value
[18] = locus YLR113W, strain HOG1, stronger effect = lower value
[19] = locus YMR263W, strain SAP30, stronger effect = lower value
[20] = locus YNL183C, strain NPR1, stronger effect = lower value
[21] = locus YOR231W, strain MKK1, stronger effect = lower value
[22] = locus YPL256C, strain CLN2, stronger effect = lower value
[23] = locus YMR307W, strain GAS1, stronger effect = lower value

Measured: normalized growth

COc1cc2nc(N3CC=[N+](C(=O)c4ccco4)CC3)nc(N)c2cc1OC
inactive: [1] 1.02 | [2] 1 | [3] 1 | [4] 1.01 | [5] 1.01 | [6] 1.01 | [7] 1.01 | [8] 1 | locus YNL153C, strain GIM3, stronger effect = lower value 0.978 | [9] 0.998 | [10] 1.01 | [11] 1.06 | [12] 1.01 | [13] 1

COc1cc2nc(N3CCN(C(=O)C4COc5ccccc5O4)CC3)nc(N)c2cc1OC (stereo not given)
inactive: [1] 0.982 | [2] 0.985 | [4] 1.07 | [5] 1.01 | [6] 0.986 | [14] 1.03 | [15] 0.981 | [16] 0.983 | [17] 0.968 | [18] 0.999 | [19] 1.01 | [8] 1.01 | [9] 0.99 | [20] 0.939 | [10] 0.947 | [11] 1.01 | [12] 0.988 | [21] 0.983 | [22] 0.988

COc1cc2nc(N3CCN(C(=O)OCc4ccccc4)C(C(=O)NC(C)(C)C)C3)nc(N)c2cc1OC (stereo not given)
inactive: [1] 0.999 | [2] 0.984 | [3] 0.997 | [4] 0.967 | [6] 1.01 | [19] 0.993 | [23] 0.989 | [8] 1.08 | [9] 1.02 | [10] 1.03 | [11] 1.03 | locus YNL322C, strain KRE1, stronger effect = lower value 0.985 | [12] 1.07 | [13] 0.991
active: [5] 1.14 [resistant]

CC(C)=CC1C(C(=O)OCc2cccc(Oc3ccccc3)c2)C1(C)C (stereo not given)
inactive: locus YAL021C, strain ccr4, stronger effect = lower value 1.01 | locus YAL026C, strain drs2, stronger effect = lower value 1.02 | locus YAL030W, strain snc1, stronger effect = lower value 1.01 | locus YBL061C, strain skt5, stronger effect = lower value 1.01 | locus YBR009C, strain hhf1, stronger effect = lower value 1.01 | locus YBR021W, strain FUR4, stronger effect = lower value 0.998 | locus YBR023C, strain chs3, stronger effect = lower value 1.01 | locus YBR171W, strain sec66, stronger effect = lower value 1.02 | locus YBR229C, strain ROT2, stronger effect = lower value 0.947 | locus YBR231C, strain swc5, stronger effect = lower value 0.994 | locus YBR279W, strain paf1, stronger effect = lower value 1 | locus YCL011C, strain gbp2, stronger effect = lower value 1.01 | locus YCL016C, strain dcc1, stronger effect = lower value 1.01 | locus YCL029C, strain bik1, stronger effect = lower value 0.972 | locus YCL069W, strain vba3, stronger effect = lower value 1.01 | locus YCR088W, strain abp1, stronger effect = lower value 1.01 | locus YDL005C, strain med2, stronger effect = lower value 1.01 | locus YDL035C, strain GPR1, stronger effect = lower value 0.965 | locus YDL040C, strain nat1, stronger effect = lower value 1 | locus YDL074C, strain BRE1, stronger effect = lower value 1.01 | locus YDL101C, strain DUN1, stronger effect = lower value 0.997 | locus YDL185W, strain tfp1, stronger effect = lower value 0.968 | locus YDL192W, strain arf1, stronger effect = lower value 0.987 | locus YDR001C, strain nth1, stronger effect = lower value 1.01 | locus YDR069C, strain doa4, stronger effect = lower value 0.99 | locus YDR101C, strain arx1, stronger effect = lower value 0.967 | locus YDR137W, strain rgp1, stronger effect = lower value 0.993 | [3] 0.993 | locus YDR159W, strain sac3, stronger effect = lower value 1.02 | locus YDR162C, strain NBP2, stronger effect = lower value 0.964 | locus YDR195W, strain ref2 0.98 | locus YDR297W, strain sur2, stronger effect = lower value 1 | locus YDR318W, strain mcm21, stronger effect = lower value 0.986 | locus YDR334W, strain swr1, stronger effect = lower value 1.01 | locus YDR335W, strain msn5, stronger effect = lower value 1.02 | locus YDR388W, stronger effect = lower value 0.983 | locus YDR392W, strain spt3, stronger effect = lower value 1.02 | locus YDR502C, strain sam2, stronger effect = lower value 0.992 | locus YEL003W, strain gim4, stronger effect = lower value 1.01 | locus YEL037C, strain rad23, stronger effect = lower value 1.01 | locus YEL061C, strain CIN8 (second series), stronger effect = lower value 1.01 | locus YEL061C, strain CIN8, stronger effect = lower value 0.995 | locus YER015W, strain faa2, stronger effect = lower value 1.01 | locus YER016W, strain bim1, stronger effect = lower value 1.01 | locus YER110C, stronger effect = lower value 0.978 | locus YER111C, strain swi4, stronger effect = lower value 1.01 | locus YER155C, strain BEM2 (second series), stronger effect = lower value 1.02 | locus YER155C, strain BEM2, stronger effect = lower value 0.998 | locus YER167W, strain BCK2, stronger effect = lower value 0.99 | locus YFR010W, strain ubp6, stronger effect = lower value 0.997 | locus YGL078C, strain dbp3, stronger effect = lower value 0.987 | locus YGL086W, strain mad1, stronger effect = lower value 0.996 | locus YGL167C, strain pmr1, stronger effect = lower value 1.02 | locus YGL173C, strain kem1, stronger effect = lower value 1 | locus YGL227W, strain vid30, stronger effect = lower value 1.01 | locus YGL240W, strain doc1, stronger effect = lower value 1.03 | locus YGL248W, strain PDE1, stronger effect = lower value 1.01 | locus YGL253W, strain hxk2, stronger effect = lower value 1.01 | [6] 1.01 | locus YGR135W, strain pre9, stronger effect = lower value 0.982 | [7] 0.99 | locus YGR252W, strain gcn5, stronger effect = lower value 0.991 | locus YHR013C, strain ard1, stronger effect = lower value 1.01 | locus YHR027C, strain rpn1, stronger effect = lower value 1.01 | [14] 0.987 and 0.975 | locus YHR079C, strain IRE1 (second series), stronger effect = lower value 0.99 | [15] 0.979 | locus YHR094C, strain hxt1, stronger effect = lower value 0.988 | locus YHR129C, strain ARP1, stronger effect = lower value 0.991 | locus YHR142W, strain chs7, stronger effect = lower value 1 | locus YHR200W, strain rpn10, stronger effect = lower value 0.976 | locus YIL066C, strain RNR3, stronger effect = lower value 0.96 | locus YIL073C, strain SPO22, stronger effect = lower value 1 | locus YIL125W, strain kgd1, stronger effect = lower value 0.976 | locus YIR030C, strain dcg1, stronger effect = lower value 0.982 | locus YJL092W, strain hpr5, stronger effect = lower value 1.01 | locus YJL095W, strain BCK1 (second series), stronger effect = lower value 1 | [16] 1.06 and 0.979 | locus YJL115W, strain asf1, stronger effect = lower value 1.02 | locus YJL129C, strain trk1, stronger effect = lower value 1.03 | locus YJL134W, strain LCB3, stronger effect = lower value 0.987 | locus YJL154C, strain vps35, stronger effect = lower value 1.01 | locus YJL164C, strain tpk1, stronger effect = lower value 1.01 | locus YJL166W, strain qcr8, stronger effect = lower value 1 | locus YJL168C, strain set2, stronger effect = lower value 0.994 | locus YJL187C, strain SWE1 (second series), stronger effect = lower value 1.04 | locus YJR043C, strain POL32, stronger effect = lower value 0.971 | [17] 0.896 | locus YKL009W, strain mrt4, stronger effect = lower value 0.977 | locus YKL068W, stronger effect = lower value 0.987 | locus YKL085W, strain MDH1 (second series), stronger effect = lower value 1 | locus YKL085W, strain MDH1, stronger effect = lower value 1 | locus YKL160W, strain elf1, stronger effect = lower value 1.02 | locus YKL190W, strain CNB1, stronger effect = lower value 0.997 | locus YKR001C, strain vps1, stronger effect = lower value 0.992 | locus YKR026C, strain gcn3, stronger effect = lower value 1.01 | locus YKR091W, strain srl3, stronger effect = lower value 1.01 | locus YLL001W, strain dnm1, stronger effect = lower value 1.02 | locus YLL026W, stronger effect = lower value 1.01 | locus YLL041C, strain sdh2, stronger effect = lower value 1.02 | locus YLR027C, strain aat2, stronger effect = lower value 1.01 | locus YLR039C, strain RIC1, stronger effect = lower value 0.972 | locus YLR058C, strain SHM2, stronger effect = lower value 0.993 | locus YLR102C, strain apc9, stronger effect = lower value 0.991 | [18] 0.998 | locus YLR221C, strain rsa3, stronger effect = lower value 1.01 | locus YLR258W, strain gsy2, stronger effect = lower value 1.01 | locus YLR262C, strain YPT6 (second series), stronger effect = lower value 1.01 | locus YLR262C, strain YPT6, stronger effect = lower value 0.927 | locus YLR268W, strain sec22, stronger effect = lower value 0.993 | locus YLR320W, strain mms22, stronger effect = lower value 1.01 | locus YLR330W, strain CHS5, stronger effect = lower value 0.984 | locus YLR342W, strain FKS1 (second series), stronger effect = lower value 0.959 | locus YLR342W, strain FKS1, stronger effect = lower value 1.01 | locus YLR357W, strain rsc2, stronger effect = lower value 1.01 | locus YLR370C, strain arc18, stronger effect = lower value 1.03 | locus YLR371W, strain rom2, stronger effect = lower value 0.972 | locus YLR384C, strain iki3, stronger effect = lower value 1.02 | locus YLR418C, strain cdc73, stronger effect = lower value 0.985 | locus YML016C, strain PPZ1, stronger effect = lower value 0.993 | locus YML032C, strain rad52, stronger effect = lower value 0.983 | locus YML120C, strain ndi1, stronger effect = lower value 1.01 | locus YML124C, strain tub3, stronger effect = lower value 0.995 | locus YMR058W, strain fet3, stronger effect = lower value 1.02 | locus YMR078C, strain ctf18, stronger effect = lower value 0.972 | locus YMR125W, strain sto1, stronger effect = lower value 1.02 | locus YMR129W, stronger effect = lower value 1 | locus YMR205C, strain PFK2, stronger effect = lower value 0.993 | locus YMR223W, strain ubp8, stronger effect = lower value 0.983 | locus YMR231W, strain pep5, stronger effect = lower value 1.01 | [23] 1.02 | locus YNL067W, strain RPL9B, stronger effect = lower value 1.04 | locus YNL071W, strain lat1, stronger effect = lower value 1.01 | [20] 0.934 | locus YNL209W, strain ssb2, stronger effect = lower value 0.998 | locus YNL233W, strain BNI4, stronger effect = lower value 1.05 | locus YNL248C, strain rpa49, stronger effect = lower value 0.994 | locus YNL250W, strain rad50, stronger effect = lower value 0.982 | locus YNL271C, strain bni1, stronger effect = lower value 0.971 | locus YNL298W, strain CLA4, stronger effect = lower value 0.986 | locus YNL307C, strain MCK1, stronger effect = lower value 0.983 | locus YNL322C, strain KRE1 (second series), stronger effect = lower value 1.01 | locus YNR049C, strain mso1, stronger effect = lower value 1.01 | locus YNR052C, strain pop2, stronger effect = lower value 0.988 | locus YOL006C, strain TOP1, stronger effect = lower value 1.12 | locus YOL012C, strain htz1 1.31 | locus YOL147C, strain pex11, stronger effect = lower value 0.988 | locus YOR001W, strain rrp6, stronger effect = lower value 0.988 | locus YOR061W, strain CKA2, stronger effect = lower value 0.977 | locus YOR069W, strain VPS5, stronger effect = lower value 0.992 | locus YOR070C, strain gyp1, stronger effect = lower value 1 | locus YOR080W, strain dia2, stronger effect = lower value 1.01 | locus YOR083W, strain WHI5, stronger effect = lower value 1 | locus YOR106W, strain vam3, stronger effect = lower value 0.938 | locus YOR136W, strain idh2, stronger effect = lower value 0.996 | locus YOR144C, strain elg1, stronger effect = lower value 0.971 | locus YOR184W, strain ser1, stronger effect = lower value 0.992 | [21] 0.989 | locus YOR265W, strain rbl2, stronger effect = lower value 0.996 | locus YOR270C, strain vph1, stronger effect = lower value 0.948 | locus YOR290C, strain snf2, stronger effect = lower value 1.02 | locus YOR316C, strain cot1, stronger effect = lower value 0.985 | locus YPL051W, strain arl3, stronger effect = lower value 0.995 | locus YPL078C, strain atp4, stronger effect = lower value 1.02 | locus YPL106C, strain sse1, stronger effect = lower value 1.04 | locus YPL240C, strain hsp82, stronger effect = lower value 1.01 | [22] 0.995 | locus YPR119W, strain clb2, stronger effect = lower value 0.988 | locus YPR141C, strain kar3, stronger effect = lower value 0.982 | locus YPR163C, strain tif3, stronger effect = lower value 0.97 | locus YPR167C, strain met16, stronger effect = lower value 0.983 | strain wtn01, stronger effect = lower value 0.995
